Measured values: PubChem BioAssay
For some of these results: Potency and affinity values are given separately. Active and inactive are the calls of the source.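 Rule for the calls, unless noted: active = earlier screen potentiator hit that boosts the TRPC4 ion channel at some dose, with a dose response; inactive = no potentiation, no dose response, or not a prior hit.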

Legend:
[1] = system: TRPC4 beta (transient receptor potential cation channel C4), mouse; test: activators of mouse TRPC4 channel, confirmation, cell-based, Fluo4 calcium, HEK293 TRPC4beta/mu-opioid, duplicates, 10 µM (AID 2426;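 active = fluorescence ratio normalized to control raised more than 50% in primary screen plus both repeat runs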); settings: Fluo4 calcium fluorescence, at 10 µM; active compounds read high
[2] = system: transient receptor potential cation channel C4 beta (TRPC4), mouse; test: activators of mouse TRPC4 channel, confirmation, cell-based, second round, Fluo4, HEK293 TRPC4beta/mu-opioid, 1 µM (AID 2461;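 active = primary screen active and over 50% activation in each of two duplicate runs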); settings: Fluo4 calcium fluorescence, at 1 µM; active compounds read high
[3] = system: TRPC4 (transient receptor potential cation channel C4 beta), mouse; test: positive allosteric modulators of mouse TRPC4, confirmation, cell-based, second round, Fluo-4, HEK293 TRPC4beta/mu-opioid, 1 µM (AID 2554;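 active = primary screen hit whose fluorescence ratio, in both repeats, exceeds the weak agonist control mean by 3 SD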); settings: DAMGO EC20, Fluo-4 calcium flux, at 1 µM; active compounds read high
[4] = system: TRPC4 beta (transient receptor potential cation channel C4), mouse; test: positive allosteric modulators of mouse TRPC4, confirmation, cell-based, Fluo-4, HEK293 TRPC4beta/mu-opioid (AID 2555;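 active = primary screen hit whose calcium fluorescence ratio, in both repeats, exceeds the weak agonist control mean by 3 SD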); settings: DAMGO EC20, Fluo-4 calcium flux, at 10 µM; active compounds read high
[5] = biological target: Short transient receptor potential channel 4 (Mus musculus) (UniProt Q9QUQ5); test: inhibitors of mouse TRPC4 channel, confirmation, cell-based, Fluo4, HEK293 TRPC4beta/mu-opioid (AID 2636;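 active = calcium signal cut by more than 3 SD below the full-agonist control yet still positive, in both repeats and the earlier primary screen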); settings: DAMGO, Fluo4 calcium flux, at 10 µM; active compounds read high
Short transient receptor potential channel 4 (Mus musculus), sequence (Q9QUQ5 whole entry, looked up): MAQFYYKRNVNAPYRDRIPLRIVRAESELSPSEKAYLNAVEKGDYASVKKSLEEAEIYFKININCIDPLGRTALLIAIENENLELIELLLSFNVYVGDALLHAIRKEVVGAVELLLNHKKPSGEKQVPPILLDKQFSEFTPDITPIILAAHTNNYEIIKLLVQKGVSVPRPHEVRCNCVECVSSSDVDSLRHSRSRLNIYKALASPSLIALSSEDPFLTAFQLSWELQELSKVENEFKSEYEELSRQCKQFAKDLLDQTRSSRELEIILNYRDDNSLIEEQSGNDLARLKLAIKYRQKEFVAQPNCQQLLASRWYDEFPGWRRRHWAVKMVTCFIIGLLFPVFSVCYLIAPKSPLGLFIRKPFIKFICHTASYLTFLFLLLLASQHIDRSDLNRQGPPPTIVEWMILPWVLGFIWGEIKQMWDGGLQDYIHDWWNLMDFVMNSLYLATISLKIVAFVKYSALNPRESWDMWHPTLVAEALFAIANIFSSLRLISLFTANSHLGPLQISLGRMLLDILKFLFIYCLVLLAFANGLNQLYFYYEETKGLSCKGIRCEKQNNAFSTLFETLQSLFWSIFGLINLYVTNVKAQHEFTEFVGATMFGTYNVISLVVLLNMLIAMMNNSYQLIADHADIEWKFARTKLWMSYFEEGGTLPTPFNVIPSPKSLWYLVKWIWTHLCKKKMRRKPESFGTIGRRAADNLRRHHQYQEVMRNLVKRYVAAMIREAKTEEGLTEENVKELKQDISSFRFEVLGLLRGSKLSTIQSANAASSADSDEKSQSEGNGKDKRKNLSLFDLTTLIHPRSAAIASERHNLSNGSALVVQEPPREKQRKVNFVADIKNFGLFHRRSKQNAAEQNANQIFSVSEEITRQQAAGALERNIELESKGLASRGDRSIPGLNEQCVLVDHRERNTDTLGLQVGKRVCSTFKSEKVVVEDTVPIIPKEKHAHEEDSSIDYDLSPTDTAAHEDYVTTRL

[6] = biological target: Short transient receptor potential channel 4 (Mus musculus) (UniProt Q9QUQ5); test: inhibitors of mouse TRPC4 channel, confirmation, cell-based, second round, Fluo4, HEK293 TRPC4beta/mu-opioid, 1 µM (AID 2637;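 active = calcium signal ratio cut to more than 3 SD under the fully stimulated control mean yet still positive, in both repeats and the primary screen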;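 for inhibition: percent of integrated ratio relative to wells lacking test compound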); settings: Fluo4 calcium flux, DAMGO, at 1 µM; active compounds read high
[7] = biological target: Short transient receptor potential channel 4 (Mus musculus) (UniProt Q9QUQ5); test: mouse TRPC4 channel activators, dose response, cell-based, HEK293 TRPC4/mu-opioid, Fluo-4 calcium (AID 434937;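 active = primary screen activator hit with a dose response curve and TRPC4 channel activation at any tested dose; inactive = no activation, no dose response, or not a primary hit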)
[8] = biological target: Short transient receptor potential channel 4 (Mus musculus) (UniProt Q9QUQ5); test: TRPC4 positive allosteric modulators, dose response, cell-based, HEK293 TRPC4/mu-opioid, Fluo-4 calcium, EC20 DAMGO (AID 434941);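 note: calcium entry triggered by an EC20 dose of DAMGO at the co-expressed mu-opioid receptor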
[9] = biological target: Short transient receptor potential channel 6 (Mus musculus) (UniProt Q61143); test: inhibition of mouse TRPC6 channel, confirmation, selectivity assay for TRPC4 inhibitor project, cell-based, HEK293, membrane potential dye, duplicate (AID 434948;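 active = active in primary screen and both duplicates, each dropping signal beyond three positive-control SD with fluorescence still positive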); settings: HEK293 TRPC6, membrane potential dye fluorescence, at 10 µM, stimulated with maximal-effect acetylcholine; active compounds read high
Short transient receptor potential channel 6 (Mus musculus), sequence (Q61143 whole entry, looked up): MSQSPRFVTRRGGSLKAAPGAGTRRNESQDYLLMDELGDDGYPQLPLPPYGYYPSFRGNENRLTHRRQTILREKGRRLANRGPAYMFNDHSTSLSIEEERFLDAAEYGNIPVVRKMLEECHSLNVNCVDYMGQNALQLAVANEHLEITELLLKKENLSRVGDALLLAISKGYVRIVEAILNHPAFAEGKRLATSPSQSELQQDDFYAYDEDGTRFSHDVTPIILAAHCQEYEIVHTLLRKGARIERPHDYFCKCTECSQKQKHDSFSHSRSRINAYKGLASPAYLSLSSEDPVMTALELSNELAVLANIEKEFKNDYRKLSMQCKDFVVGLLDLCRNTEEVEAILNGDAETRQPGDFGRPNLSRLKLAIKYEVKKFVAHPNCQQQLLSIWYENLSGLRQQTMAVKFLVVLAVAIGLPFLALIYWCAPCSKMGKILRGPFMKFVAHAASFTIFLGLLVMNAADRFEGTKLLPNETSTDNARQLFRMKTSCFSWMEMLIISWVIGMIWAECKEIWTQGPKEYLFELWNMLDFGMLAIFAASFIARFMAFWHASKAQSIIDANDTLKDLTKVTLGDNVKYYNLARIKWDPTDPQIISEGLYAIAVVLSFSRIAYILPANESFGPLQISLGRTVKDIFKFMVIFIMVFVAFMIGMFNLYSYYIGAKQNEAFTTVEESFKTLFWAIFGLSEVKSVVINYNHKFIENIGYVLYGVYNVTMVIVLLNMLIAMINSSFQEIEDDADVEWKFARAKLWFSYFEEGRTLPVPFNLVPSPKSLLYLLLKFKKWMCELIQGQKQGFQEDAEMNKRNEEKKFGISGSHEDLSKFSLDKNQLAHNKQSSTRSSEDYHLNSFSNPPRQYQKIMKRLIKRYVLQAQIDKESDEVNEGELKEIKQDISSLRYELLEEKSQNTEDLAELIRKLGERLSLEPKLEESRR

[10] = biological target: Short transient receptor potential channel 6 (Mus musculus) (UniProt Q61143); test: activation of mouse TRPC6 channel, confirmation, selectivity assay for TRPC4 activator project, cell-based, HEK293, membrane potential dye, duplicate (AID 434950;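 active = membrane potential signal rise above negative control mean plus 3 SD in both duplicates, also active in the earlier TRPC4 screen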); settings: HEK293 TRPC6, membrane potential fluorescence, at 10 µM; active compounds read high
[11] = biological target: Short transient receptor potential channel 6 (Mus musculus) (UniProt Q61143); test: TRPC6 potentiation by TRPC4 potentiator hits, confirmation, selectivity assay for TRPC4 potentiator project, HEK293 cells, membrane potential dye, duplicate (AID 434952;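 active = compound raising the membrane signal above positive-control mean plus 3 SD in both repeats, and a primary screen hit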); settings: HEK293 TRPC6, membrane potential dye fluorescence, at 10 µM, maximal acetylcholine added after compound; active compounds read high
[12] = biological target: Short transient receptor potential channel 4 (Mus musculus) (UniProt Q9QUQ5); test: calcium flux activators in TRPC4/5HT1a cells, counter-screen for TRPC4 activator project, cell-based, second counter screen, HEK293 TRPC4/5HT1a, Fluo-4 (AID 434977;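 active = calcium signal rise above buffer-control mean plus 5 SD in both duplicates, and also a hit in the primary screen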); settings: Fluo-4 calcium flux, at 10 µM; active compounds read high
[13] = calcium flux inhibitors in TRPC4/5HT1a cells, confirmation, counter-screen for TRPC4 inhibitor project, cell-based, second counter screen, HEK293 TRPC4/5HT1a, Fluo-4 (AID 434978;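 active = primary screen active whose calcium signal fell more than 3 SD beyond the full-serotonin control mean in both duplicate plates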;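 for outcome: serotonin given first at submaximal then at maximal dose after compound preincubation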); settings: Fluo-4 calcium flux, at 10 µM, serotonin added to trigger calcium flux; active compounds read high
[14] = system: TRPC4 (mouse), co-expressed with 5HT1a in HEK293; test: calcium flux potentiators in TRPC4/5HT1a cells, confirmation, counter-screen for TRPC4 potentiator project, cell-based, second counter screen, HEK293 TRPC4/5HT1a, Fluo-4 (AID 434979;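 active = signal rise over 3 SD above mean of control wells given weak agonist, in both repeats and first screen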); settings: Fluo-4 calcium flux, at 10 µM, serotonin added at its EC20 dose; active compounds read high
[15] = calcium flux activation in mu-opioid HEK293 cells, confirmation, counter-screen for TRPC4 activator project, cell-based, HEK293 mu-opioid receptor line (AID 449723;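 active = hit in primary screen, with calcium signal over 5 SD above buffer well mean in both duplicates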;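 note: counter screen cells carry the mu-opioid receptor alone and lack TRPC4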); settings: Fluo-4 calcium fluorescence, at 10 µM; active compounds read high
[16] = calcium flux enhancement in mu-opioid HEK293 cells, confirmation, counter-screen for TRPC4 allosteric potentiator project, cell-based, HEK293 mu-opioid receptor line (AID 449724;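 active = calcium signal rise more than 3 SD above the low-dose agonist control mean, in both duplicate plates and the primary screen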); settings: Fluo-4 calcium flux, at 10 µM, compound added before EC20 DAMGO stimulus; active compounds read high

| SMILES | outcome [1] | outcome [2] | outcome [3] | outcome [4] | inhibition [5] | outcome [6] | outcome [7] | outcome [8] | outcome [9] | outcome [10] | outcome [11] | outcome [12] | inhibition [13] | outcome [14] | outcome [15] | outcome [16] | inhibition [6] | outcome [13] | inhibition [9] |
| --- | --- | --- | --- | --- | --- | --- | --- | --- | --- | --- | --- | --- | --- | --- | --- | --- | --- | --- | --- |
| Cc1cccc(C)c1-n1cccc1/C=C1\SC(=S)N(c2cccc(C(=O)O)c2)C1=O | inactive | inactive | inactive | inactive | 89% (active) | inactive | inactive | inactive | inactive | inactive | inactive | inactive | 23.2% (active) | inactive | inactive | inactive |  |  |  |
| OC1(c2ccc(F)cc2)CCN(Cc2ccccc2)C1 (stereo unspecified) | inactive | inactive | inactive | inactive | 98% (active) |  | inactive | inactive | inactive | inactive | inactive | inactive | 18.4% (active) | inactive | inactive | inactive | 55% (active) |  |  |
| CC1CCN(C(C)C(=O)Nc2ccccc2-c2ccccc2)CC1 (stereo unspecified) | inactive | inactive | inactive | inactive | 82% (active) |  | inactive | inactive | inactive | inactive | inactive | inactive | 33.1% (active) | inactive | inactive | inactive | 36% (active) |  |  |
| Cc1cc(C)c2c(=O)n(CC(=O)NCCCN3CCN(c4ccccc4F)CC3)sc2n1 | inactive | inactive | inactive | inactive | 90% (active) |  | inactive | inactive | inactive | inactive | inactive | inactive |  | inactive | inactive | inactive | 55% (active) | inactive |  |
| CCCn1c(=O)c2ccccc2n2c(SCCOc3ccccc3)nnc12 | inactive | inactive | inactive | inactive | 67% (active) | inactive | inactive | inactive | inactive | inactive | inactive | inactive | 37.4% (active) | inactive | inactive | inactive |  |  |  |
| Oc1ccccc1Nc1nc(NCc2ccco2)c2ccccc2n1 | inactive | inactive | inactive | inactive | 88% (active) | inactive | inactive | inactive |  | inactive | inactive | inactive | 39.1% (active) | inactive | inactive | inactive |  |  | 34.5% (active) |
| COc1ccc(/C=C2/SC(=S)N(CCCC(=O)Nc3ccccc3C(=O)O)C2=O)cc1 | inactive | inactive | inactive | inactive | 81% (active) |  | inactive | inactive | inactive | inactive | inactive | inactive | 36.7% (active) | inactive | inactive | inactive | 48% (active) |  |  |
| CCN(CC)CCn1c2ccccc2c2cnc(N)c(C#N)c21 | inactive | inactive | inactive | inactive | 82% (active) | inactive | inactive | inactive | inactive | inactive | inactive | inactive | 32.9% (active) | inactive | inactive | inactive |  |  |  |
| CN(Cc1cnn(C)c1)C(=O)c1ccc(OC2CCN(CCc3ccccc3)CC2)cc1 | inactive | inactive | inactive | inactive | 88% (active) |  | inactive | inactive | inactive | inactive | inactive | inactive |  | inactive | inactive | inactive | 59% (active) | inactive |  |
| COc1ccccc1CNCc1ccc(OC)c2ccccc12 | inactive | inactive | inactive | inactive | 96% (active) | inactive | inactive | inactive | inactive | inactive | inactive | inactive | 31% (active) | inactive | inactive | inactive |  |  |  |
| COc1cc(/C=C2\SC(N3CCC(C)CC3)=NC2=O)ccc1O | inactive | inactive | inactive | inactive | 91% (active) |  | inactive | inactive | inactive | inactive | inactive | inactive | 31.2% (active) | inactive | inactive | inactive | 48% (active) |  |  |
| Cn1cc(CNCC2CCCO2)c(-c2ccc(Oc3ccccc3)cc2)n1 (stereo unspecified) | inactive | inactive | inactive | inactive | 92% (active) | inactive | inactive | inactive | inactive | inactive | inactive | inactive | 45.9% (active) | inactive | inactive | inactive |  |  |  |
| COc1ccccc1CC(Cc1nc2ccccc2[nH]1)c1nc2ccccc2[nH]1 (stereo unspecified) | inactive | inactive | inactive | inactive | 83% (active) |  | inactive | inactive | inactive | inactive | inactive | inactive |  | inactive | inactive | inactive | 52% (active) | inactive |  |
| O=C(Nc1ccccc1N1CCN(C(=O)c2ccccc2)CC1)c1ccc(Br)o1 | inactive | inactive | inactive | inactive | 82% (active) |  | inactive | inactive | inactive | inactive | inactive | inactive | 31.6% (active) | inactive | inactive | inactive | 57% (active) |  |  |
| CCc1ccc2nc(N=C(N)N)nc(C)c2c1 | inactive | inactive | inactive | inactive | 93% (active) | inactive | inactive | inactive | inactive | inactive | inactive | inactive |  | inactive | inactive | inactive |  | inactive |  |
| CCCc1cc(=O)[nH]c(SCC(=O)Nc2sc3c(c2C#N)CCCC3)n1 | inactive | inactive | inactive | inactive | 85% (active) | inactive | inactive | inactive | inactive | inactive | inactive | inactive |  | inactive | inactive | inactive |  | inactive |  |
